Experimental data from PubChem BioAssay AID1159580 (chemical genetic matrix, 2015).
In all, about 5,500 compounds went through this assay and about 2,000 (36%) were called active. Roughly 18% stayed inconclusive and do not appear here. Cut-off read from the data, not from the text of the source: active = normalized growth mostly below about 0.91 (no sharp cut-off); inconclusive = no clear call, values can overlap the other calls; inactive = mostly above about 0.92. This is one part of the list.

Assay: chemical genetic growth profiling, strain panel (AID 1159580);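 note: tested at 20 µM; growth read once vehicle control cultures reached saturation at 30 °C; 1 = growth at the plate median or of vehicle wells; lower values mean less growth of the strain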
Settings: growth OD

Measured: normalized growth

N[C@@H](Cc1ccc(O)c(O)c1)C(=O)O
inactive: S. cerevisiae deletion strains, locus YJR075W, strain HOC1, hits give low values 1 | S. cerevisiae deletion strains, locus YKL009W, strain mrt4, hits give low values 0.961 | S. cerevisiae deletion strains, locus YKL068W, hits give low values 0.979 | S. cerevisiae deletion strains, locus YKL085W, strain MDH1 (second series), hits give low values 1 | S. cerevisiae deletion strains, locus YKL085W, strain MDH1, hits give low values 1 | S. cerevisiae deletion strains, locus YKL160W, strain elf1, hits give low values 1.01 | S. cerevisiae deletion strains, locus YKL190W, strain CNB1, hits give low values 0.964 | S. cerevisiae deletion strains, locus YKR001C, strain vps1, hits give low values 1 | S. cerevisiae deletion strains, locus YKR026C, strain gcn3, hits give low values 0.989 | S. cerevisiae deletion strains, locus YKR091W, strain srl3, hits give low values 0.998 | S. cerevisiae deletion strains, locus YLL001W, strain dnm1, hits give low values 0.983 | S. cerevisiae deletion strains, locus YLL026W, hits give low values 0.995 | S. cerevisiae deletion strains, locus YLL041C, strain sdh2, hits give low values 1 | S. cerevisiae deletion strains, locus YLR027C, strain aat2, hits give low values 1.01 | S. cerevisiae deletion strains, locus YLR039C, strain RIC1, hits give low values 0.91 | S. cerevisiae deletion strains, locus YLR058C, strain SHM2, hits give low values 0.996 | S. cerevisiae deletion strains, locus YLR102C, strain apc9, hits give low values 0.991 | S. cerevisiae deletion strains, locus YLR113W, strain HOG1, hits give low values 0.93 | S. cerevisiae deletion strains, locus YLR221C, strain rsa3, hits give low values 0.999 | S. cerevisiae deletion strains, locus YLR258W, strain gsy2, hits give low values 0.985 | S. cerevisiae deletion strains, locus YLR262C, strain YPT6 (second series), hits give low values 1.01 | S. cerevisiae deletion strains, locus YLR262C, strain YPT6, hits give low values 0.898 | S. cerevisiae deletion strains, locus YLR268W, strain sec22, hits give low values 1 | S. cerevisiae deletion strains, locus YLR320W, strain mms22, hits give low values 1.01 | S. cerevisiae deletion strains, locus YLR330W, strain CHS5, hits give low values 0.987 | S. cerevisiae deletion strains, locus YLR342W, strain FKS1 (second series), hits give low values 0.949 | S. cerevisiae deletion strains, locus YLR342W, strain FKS1, hits give low values 1.01 | S. cerevisiae deletion strains, locus YLR357W, strain rsc2, hits give low values 0.975 | S. cerevisiae deletion strains, locus YLR370C, strain arc18, hits give low values 1 | S. cerevisiae deletion strains, locus YLR371W, strain rom2, hits give low values 0.975 | S. cerevisiae deletion strains, locus YLR384C, strain iki3, hits give low values 1 | S. cerevisiae deletion strains, locus YLR418C, strain cdc73, hits give low values 1.04 | S. cerevisiae deletion strains, locus YML016C, strain PPZ1, hits give low values 0.991 | S. cerevisiae deletion strains, locus YML032C, strain rad52, hits give low values 0.991 | S. cerevisiae deletion strains, locus YML120C, strain ndi1, hits give low values 1 | S. cerevisiae deletion strains, locus YML124C, strain tub3, hits give low values 0.996 | S. cerevisiae deletion strains, locus YMR058W, strain fet3, hits give low values 0.993 | S. cerevisiae deletion strains, locus YMR078C, strain ctf18, hits give low values 0.995 | S. cerevisiae deletion strains, locus YMR125W, strain sto1, hits give low values 0.976 | S. cerevisiae deletion strains, locus YMR129W, hits give low values 0.986 | S. cerevisiae deletion strains, locus YMR205C, strain PFK2, hits give low values 0.982 | S. cerevisiae deletion strains, locus YMR223W, strain ubp8, hits give low values 1.01 | S. cerevisiae deletion strains, locus YMR231W, strain pep5, hits give low values 0.992 | S. cerevisiae deletion strains, locus YMR263W, strain SAP30, hits give low values 0.982 | S. cerevisiae deletion strains, locus YMR307W, strain GAS1, hits give low values 0.921 | S. cerevisiae deletion strains, locus YNL067W, strain RPL9B, hits give low values 0.982 | S. cerevisiae deletion strains, locus YNL071W, strain lat1, hits give low values 1.02 | S. cerevisiae deletion strains, locus YNL128W, strain TEP1, hits give low values 0.954 | S. cerevisiae deletion strains, locus YNL153C, strain GIM3, hits give low values 0.991 | S. cerevisiae deletion strains, locus YNL183C, strain NPR1, hits give low values 0.923 | S. cerevisiae deletion strains, locus YNL209W, strain ssb2, hits give low values 1.01 | S. cerevisiae deletion strains, locus YNL233W, strain BNI4, hits give low values 1 | S. cerevisiae deletion strains, locus YNL248C, strain rpa49, hits give low values 0.99 | S. cerevisiae deletion strains, locus YNL250W, strain rad50, hits give low values 0.98 | S. cerevisiae deletion strains, locus YNL271C, strain bni1, hits give low values 0.987 | S. cerevisiae deletion strains, locus YNL298W, strain CLA4, hits give low values 0.995 | S. cerevisiae deletion strains, locus YNL307C, strain MCK1, hits give low values 1 | S. cerevisiae deletion strains, locus YNL322C, strain KRE1 (second series), hits give low values 0.99 | S. cerevisiae deletion strains, locus YNL322C, strain KRE1, hits give low values 0.989 | S. cerevisiae deletion strains, locus YNR049C, strain mso1, hits give low values 1 | S. cerevisiae deletion strains, locus YNR052C, strain pop2, hits give low values 1 | S. cerevisiae deletion strains, locus YOL006C, strain TOP1, hits give low values 0.753 | S. cerevisiae deletion strains, locus YOL012C, strain htz1 0.813 | S. cerevisiae deletion strains, locus YOL147C, strain pex11, hits give low values 1 | S. cerevisiae deletion strains, locus YOR001W, strain rrp6, hits give low values 0.996 | S. cerevisiae deletion strains, locus YOR061W, strain CKA2, hits give low values 0.992 | S. cerevisiae deletion strains, locus YOR069W, strain VPS5, hits give low values 1 | S. cerevisiae deletion strains, locus YOR070C, strain gyp1, hits give low values 0.998 | S. cerevisiae deletion strains, locus YOR080W, strain dia2, hits give low values 0.993 | S. cerevisiae deletion strains, locus YOR083W, strain WHI5, hits give low values 1.01 | S. cerevisiae deletion strains, locus YOR106W, strain vam3, hits give low values 0.996 | S. cerevisiae deletion strains, locus YOR136W, strain idh2, hits give low values 1 | S. cerevisiae deletion strains, locus YOR144C, strain elg1, hits give low values 0.996 | S. cerevisiae deletion strains, locus YOR184W, strain ser1, hits give low values 0.982 | S. cerevisiae deletion strains, locus YOR231W, strain MKK1, hits give low values 0.942 | S. cerevisiae deletion strains, locus YOR265W, strain rbl2, hits give low values 0.998 | S. cerevisiae deletion strains, locus YOR270C, strain vph1, hits give low values 1.02 | S. cerevisiae deletion strains, locus YOR290C, strain snf2, hits give low values 0.933 | S. cerevisiae deletion strains, locus YOR316C, strain cot1, hits give low values 0.995 | S. cerevisiae deletion strains, locus YPL051W, strain arl3, hits give low values 0.994 | S. cerevisiae deletion strains, locus YPL055C, strain LGE1, hits give low values 0.92 | S. cerevisiae deletion strains, locus YPL078C, strain atp4, hits give low values 1.01 | S. cerevisiae deletion strains, locus YPL106C, strain sse1, hits give low values 0.96 | S. cerevisiae deletion strains, locus YPL240C, strain hsp82, hits give low values 0.995 | S. cerevisiae deletion strains, locus YPL241C, strain CIN2, hits give low values 0.987 | S. cerevisiae deletion strains, locus YPL256C, strain CLN2, hits give low values 0.929 | S. cerevisiae deletion strains, locus YPR119W, strain clb2, hits give low values 1 | S. cerevisiae deletion strains, locus YPR141C, strain kar3, hits give low values 0.98 | S. cerevisiae deletion strains, locus YPR163C, strain tif3, hits give low values 1.01 | S. cerevisiae deletion strains, locus YPR167C, strain met16, hits give low values 1.01 | S. cerevisiae deletion strains, strain wtn01, hits give low values 1.01 | S. cerevisiae strains, strain wild type, hits give low values 0.955
